Records with an inconclusive call do not appear. A call without a number means that no potency is given here. Activity calls are given as the source filed them. Calls follow the shape of the dose curve; as a rule, active = well fitted curve in the direction sought with a large enough effect; inconclusive = small, poorly fitted or top-dose-only effect, or another doubt; inactive = no such curve, though single readings can be large; an effect the other way counts as inactive or inconclusive.
Experiments:
[1] = target: Aldehyde dehydrogenase, mitochondrial (Homo sapiens) (UniProt P05091); assay: qHTS for Inhibitors of the Aldehyde Dehydrogenase Family (ALDH2) Primary screen (AID 2061308); settings: ALDH2 enzyme inhibition qHTS, 1536-well; series mostly up to 56 µM; also: nearly all actives have a fitted effect of over 55% in size
[2] = target: Retinaldehyde dehydrogenase 3 (Homo sapiens) (UniProt P47895); assay: qHTS for Inhibitors of the Aldehyde Dehydrogenase Family (ALDH1A3) Primary screen (AID 2061315); settings: ALDH inhibition qHTS; series mostly up to 56 µM

SMILES	Potency [1]	Potency [2]
O=C(Nc1ccc(Br)cc1)Nc1nnc(-c2ccncc2)s1	inactive	inactive
Cc1nnc(-c2ccccc2[N+](=O)[O-])n1CCCn1ccnc1	inactive	inactive
CC(=O)Nc1sc2c(c1-c1cccc3ccccc13)CCNC2	inactive	inactive
COc1cccc(CNc2ccc(S(=O)(=O)Nc3cccnc3)cc2)c1O	inactive	inactive
CCc1ccc(NC(=O)c2cnn3c(C)cc(-c4ccccc4)nc23)cc1	inactive	inactive
N#Cc1nc(Nc2cccc(C(F)(F)F)c2)nc(NC2CCCC2)n1	inactive	inactive
COc1ccc(COc2ccc(-c3nc4ccccc4[nH]3)cc2)cc1OC	inactive	inactive
CN(C)CCCN1CCCN(C(=O)c2cccc(-c3cc(O)c4ncccc4c3)c2)C1	inactive	inactive
COc1ccc(-c2nnc3n2N=C(c2cccc(OC)c2)CS3)cc1	inactive	inactive
Brc1cnc2nc(SCc3cccnc3)[nH]c2c1	inactive	inactive
Cc1ccc(-c2cc(C(=O)NCc3ccc(S(N)(=O)=O)cc3)c3ccccc3n2)cc1C	inactive	inactive
Cc1ccc(S(=O)(=O)Nc2cnccc2C(=O)Nc2nc(-c3cccc(C)c3)cs2)cc1	inactive	inactive
CC1CC1C(=O)Nc1ccc([S+](=O)([O-])Nc2nccs2)cc1 (configuration not stated)	inactive	inactive
O=C(Cc1ccc2ccccc2c1)Nc1nnc(-c2ccncc2)s1	inactive	inactive
Cc1cnc(-c2ccccc2C2CC2)nc1NCc1ccc(-c2cccnc2)cc1	inactive	inactive
COc1ccc(C2=Nn3c(nnc3-c3ccccc3F)SC2)cc1OC1CCCC1	inactive	inactive
CC(=O)Nc1nc(-c2ccc3c(c2)CCN3C(=O)c2ccccc2C)c(C)s1	inactive	inactive
O=C(Nc1ccc2ccccc2c1)Nc1nnc(-c2ccc(F)cc2)s1	inactive	inactive
Cc1cc2c(s1)c1cnn(Cc3cccc(Cl)c3)c(=O)c1n2C	inactive	inactive
N/C(=N\c1nnc(-c2ccncc2)s1)Nc1ccc(Cl)c(Cl)c1	inactive	inactive
N#Cc1cccc(Nc2ncc(-c3cccc4ccccc34)o2)c1	inactive	inactive
NC(=O)C1CCN(c2nc(-c3cccc(C(F)(F)F)c3)cs2)CC1	inactive	inactive

SMILES	Potency [1]	Potency [2]
Cc1nc(CNc2ncnc3ccc(-c4oc(-c5ccccc5)nc4C)cc23)cs1	inactive	inactive
O=C(Cc1ccc2ccccc2c1)Nc1ccc(S(=O)(=O)Nc2nccs2)cc1	inactive	inactive
Cc1ccc(OCCn2c(CCNC(=O)c3ccccc3)nc3ccccc32)cc1	inactive	inactive
O=C1CCCC2=C1C(c1[nH]ncc1Cl)NC(=NCCc1ccccc1)N2 (configuration not stated)	inactive	inactive
COc1cccc(NCc2ccc(O)c3ncccc23)n1	inactive	inactive
CNc1nc(-c2ccc3c(N)n[nH]c3c2)cc(N2CC(C(=O)NC3CCCCC3)CCC2C)n1 (configuration not stated)	inactive	inactive
C/C=C1\[C@H](O[C@@H]2O[C@H](CO)[C@@H](O)[C@H](O)[C@H]2O)OC=C2C(=O)OCCc3ccc(O)c(c3)Oc3ccc(cc3)CCOC(=O)C[C@H]21	inactive	inactive
Cn1cccc1CN=C1NC2=C(C(=O)CCC2)C(c2[nH]ncc2Cl)N1 (configuration not stated)	inactive	inactive
Cc1cc(C)nc(NC(=S)N2CCN(Cc3cccc4ccccc34)CC2)c1	inactive	inactive
O=C(NCc1ccccc1)n1cc(P(=S)(c2ccccc2)c2ccccc2)c2ccccc21	inactive	inactive
Cc1ccc(S(=O)(=O)Nc2cnccc2C(=O)Nc2nc3ccccc3s2)cc1	inactive	inactive
CCCn1c(C)nc2c(NC(C)CCCN(CC)CC)nc(C)nc21 (configuration not stated)	inactive	inactive
Cc1cc(C)nc(NC(=S)N2CCN(Cc3c(F)cccc3Cl)CC2)c1	inactive	inactive
Cc1ccc(OCCn2c(CCNC(=O)Cc3ccccc3F)nc3ccccc32)cc1	inactive	inactive
O=C(CNC(=O)c1ccccc1Cl)OC(C(=O)Nc1cc(C(F)(F)F)ccc1Cl)c1ccccc1 (configuration not stated)	inactive	inactive
COc1ccc(-c2ccc3ncnc(N(C)Cc4csc(C)n4)c3c2)cc1OC	inactive	inactive
CC(O)(C(=O)C1CC1(CO)COC1OC(CO)C(O)C(O)C1O)C1C(O)CC2C3CC=C4CC(O)CC(O)C4(C)C3C(O)CC21C (configuration not stated)	inactive	inactive
O=C(CSc1nnc(-c2cccc([S+](=O)([O-])N3CCCC3)c2)n1-c1ccccc1)Nc1ccc2c(c1)OCCO2	inactive	inactive
COc1cc(OC)cc(-c2nnc3n2N=C(c2ccc(OC)c(OC)c2)CS3)c1	inactive	inactive
COc1ccc(NC(=O)c2cnn3c(C)cc(C)nc23)cc1OC	inactive	inactive
C=C1C[C@]23C[C@H]1CC[C@H]2C1=C[C@H]2OC(=O)[C@@](C)([C@H]1[C@@H]3C(=O)O)[C@H]2O	inactive	inactive
C[C@@H]1CN(S(=O)(=O)c2ccc3c(c2)OCCO3)CCN1S(=O)(=O)c1c(F)cccc1F	inactive	inactive

SMILES	Potency [1]	Potency [2]
Cc1cccc(C2N=C(Nc3nc4ccccc4o3)NC3=C2C(=O)CCC3)c1 (configuration not stated)	inactive	inactive
Cc1cccc(-c2ccc(=O)n(CC(=O)NCCc3ccccc3)n2)c1	inactive	inactive
O=C(Nc1ccc(S(=O)(=O)Nc2ncc(-c3ccccc3)s2)cc1)c1ccc2ccccc2c1	inactive	inactive
O=C1NC(=O)/C(=C/c2cccn2-c2ccc(P(=O)(O)O)cc2)N1	inactive	inactive
O=S(=O)(c1ccc2c(c1)OCCO2)N1CCN(S(=O)(=O)c2ccccc2OC(F)(F)F)CC1	inactive	inactive
N#Cc1ccc(NC(=O)Nc2nnc(-c3ccncc3)s2)cc1	inactive	inactive
Cc1cc(C)nc(NC(=S)N2CCN(c3nc4ccccc4o3)CC2)c1	inactive	inactive
O=C1c2ccccc2C(=O)N1c1cc(=O)c2ccccc2[nH]1	inactive	inactive
Cc1ccc(NS(=O)(=O)c2ccc(C(=O)Nc3nc(-c4ccccc4)cs3)cc2)cc1	inactive	inactive
O=C(CSc1nnc(-c2cccc([S+](=O)([O-])N3CCCC3)c2)n1-c1ccccc1)Nc1cccc(F)c1	inactive	inactive
O=C(OCC#CCSc1nnc(-c2ccc(Cl)cc2)o1)c1ccc(F)cc1	inactive	inactive
N#Cc1c(-c2ccc(OCCOCCOCCNC(=O)CCCC[C@@H]3SC[C@@H]4NC(=O)N[C@@H]43)cc2)no[n+]1[O-]	inactive	inactive
Cc1cc(C)nc(NC(=S)N2CCN(c3cnc4nccn4c3)CC2)c1	inactive	inactive
CC(=O)c1ccc(N2CCN(S(=O)(=O)c3ccc4c(c3)C(=O)OC4)CC2)cc1	inactive	inactive
O=C1CCCC2=C1C1(CCCC1)N=C(Nc1nc3cc(-c4ccccc4)ccc3o1)N2	inactive	inactive
Cc1ccc(OCCn2c(CCNC(=O)c3ccccc3F)nc3ccccc32)cc1	inactive	inactive
Cc1nc(-c2ccccc2C(C)C)nc(NCc2ccc(-c3cccnc3)cc2)c1C	inactive	inactive
Cc1ccc(S(=O)(=O)Nc2ccccc2C(=O)Nc2ccc(-c3ccccc3)cc2)cc1	inactive	inactive
C=C1C(=O)OC2CC3(C)C(CC12)C(C)=CC(O)C3OC(C)=O (configuration not stated)	inactive	inactive
Cc1cnc(-c2ccccc2C2COC2)nc1NCc1ccc(-c2cccnc2)cc1	inactive	inactive
Cc1cc(-c2ccccc2)nc2c(C(=O)Nc3ccc4c(c3)CCC4)cnn12	inactive	inactive
Cc1ccc(NS(=O)(=O)c2ccc3ccccc3c2)cc1C	inactive	inactive

SMILES	Potency [1]	Potency [2]
CC(O)c1cc2c(s1)c1cnn(Cc3ccccc3F)c(=O)c1n2C (configuration not stated)	inactive	inactive
O=C(Nc1ccc(-c2ccccc2)cc1)Nc1nnc(-c2ccncc2)s1	inactive	inactive
Cc1cc(NS(=O)(=O)c2ccc(NC(=O)Cc3ccc(Cl)c(Cl)c3)cc2)on1	inactive	inactive
Cc1cc(C)nc(NC(=S)N2CCN(c3ccc(S(C)(=O)=O)cc3F)CC2)c1	inactive	inactive
Cc1ccc(NS(=O)(=O)c2cc3c(cc2NC(C)CO)NC(=O)CC3)cc1C (configuration not stated)	inactive	inactive
Cc1cc(C)n2ncc(C(=O)Nc3ccccc3C)c2n1	inactive	inactive
NNC(=O)C(C(=O)OCc1ccccc1)c1ccccc1 (configuration not stated)	inactive	inactive
C/C(=C\c1ccc2c(c1)OCCO2)C1Nc2cccc3cccc(c23)N1	inactive	inactive
CC(C)Oc1ccc(C(=O)Nc2ccc(-c3nc4ccccc4[nH]3)cc2)cc1	inactive	inactive
CCOc1ccc(CCNC(=O)c2cc3ccccc3n2C)cc1OCC	inactive	inactive
CN(Cc1ccccc1)C(=O)C1CCN(Cc2cccc3ccccc23)CC1	inactive	inactive
Cc1cc2c(s1)c1cnn(Cc3ccccc3Br)c(=O)c1n2C	inactive	inactive
COc1cccc(-c2ccc3ncnc(NCc4cccs4)c3c2)c1	inactive	inactive
Cc1cc(C)nc(NC(=S)N2CCN(c3nsc4ccccc34)CC2)c1	inactive	inactive
c1nc(NCCC2CCCO2)c2cc(-c3ccc4c(c3)OCO4)ccc2n1 (configuration not stated)	inactive	inactive
O=[S+]([O-])(Nc1nccs1)c1ccc(NCc2cc(Cl)cc(Br)c2O)cc1	inactive	inactive
Cc1ccc(OCCn2c3c(c4ccccc42)CCN(C(=O)C2CCCCC2)C3)cc1	inactive	inactive
CCOc1ccc(CCN(C)C(=O)c2cc3sccc3n2Cc2ccccc2)cc1OCC	inactive	inactive
COC(=O)c1ccc(-c2c(NC(C)=O)sc3c2CCNC3)cc1	inactive	inactive
CCCn1c(-c2ccc(F)cc2)nc2c(NCCCN3CCCCC3C)nc(C)nc21 (configuration not stated)	inactive	inactive

Source: PubChem BioAssay (NCATS)
